# Test results from PubChem BioAssay AID2073 (Sanford-Burnham Center for Chemical Genomics, 2009).
# In all, about 290,000 compounds went through this assay and about 570 (0.2%) were called active. Another 1% or so got no clear call; they are omitted. Cut-off read from the data, not from the text of the source: active = inhibition mostly above about 51% (no sharp cut-off); inconclusive = no clear call, values can overlap the other calls; inactive = mostly below about 53%. The full list was thinned out, with actives kept by preference.
# Molecular target: Voltage-dependent N-type calcium channel subunit alpha-1B (Homo sapiens) (UniProt Q00975)
# Assay: inhibitors of Mint1-CaV2.2 protein interaction, biochemical, HTRF (AID 2073)
# Details: at 20 µM, stronger effect = higher value
# [1] = measured here: average of repeat tests
# Chain of Voltage-dependent N-type calcium channel subunit alpha-1B (Homo sapiens) (Q00975 whole entry, looked up): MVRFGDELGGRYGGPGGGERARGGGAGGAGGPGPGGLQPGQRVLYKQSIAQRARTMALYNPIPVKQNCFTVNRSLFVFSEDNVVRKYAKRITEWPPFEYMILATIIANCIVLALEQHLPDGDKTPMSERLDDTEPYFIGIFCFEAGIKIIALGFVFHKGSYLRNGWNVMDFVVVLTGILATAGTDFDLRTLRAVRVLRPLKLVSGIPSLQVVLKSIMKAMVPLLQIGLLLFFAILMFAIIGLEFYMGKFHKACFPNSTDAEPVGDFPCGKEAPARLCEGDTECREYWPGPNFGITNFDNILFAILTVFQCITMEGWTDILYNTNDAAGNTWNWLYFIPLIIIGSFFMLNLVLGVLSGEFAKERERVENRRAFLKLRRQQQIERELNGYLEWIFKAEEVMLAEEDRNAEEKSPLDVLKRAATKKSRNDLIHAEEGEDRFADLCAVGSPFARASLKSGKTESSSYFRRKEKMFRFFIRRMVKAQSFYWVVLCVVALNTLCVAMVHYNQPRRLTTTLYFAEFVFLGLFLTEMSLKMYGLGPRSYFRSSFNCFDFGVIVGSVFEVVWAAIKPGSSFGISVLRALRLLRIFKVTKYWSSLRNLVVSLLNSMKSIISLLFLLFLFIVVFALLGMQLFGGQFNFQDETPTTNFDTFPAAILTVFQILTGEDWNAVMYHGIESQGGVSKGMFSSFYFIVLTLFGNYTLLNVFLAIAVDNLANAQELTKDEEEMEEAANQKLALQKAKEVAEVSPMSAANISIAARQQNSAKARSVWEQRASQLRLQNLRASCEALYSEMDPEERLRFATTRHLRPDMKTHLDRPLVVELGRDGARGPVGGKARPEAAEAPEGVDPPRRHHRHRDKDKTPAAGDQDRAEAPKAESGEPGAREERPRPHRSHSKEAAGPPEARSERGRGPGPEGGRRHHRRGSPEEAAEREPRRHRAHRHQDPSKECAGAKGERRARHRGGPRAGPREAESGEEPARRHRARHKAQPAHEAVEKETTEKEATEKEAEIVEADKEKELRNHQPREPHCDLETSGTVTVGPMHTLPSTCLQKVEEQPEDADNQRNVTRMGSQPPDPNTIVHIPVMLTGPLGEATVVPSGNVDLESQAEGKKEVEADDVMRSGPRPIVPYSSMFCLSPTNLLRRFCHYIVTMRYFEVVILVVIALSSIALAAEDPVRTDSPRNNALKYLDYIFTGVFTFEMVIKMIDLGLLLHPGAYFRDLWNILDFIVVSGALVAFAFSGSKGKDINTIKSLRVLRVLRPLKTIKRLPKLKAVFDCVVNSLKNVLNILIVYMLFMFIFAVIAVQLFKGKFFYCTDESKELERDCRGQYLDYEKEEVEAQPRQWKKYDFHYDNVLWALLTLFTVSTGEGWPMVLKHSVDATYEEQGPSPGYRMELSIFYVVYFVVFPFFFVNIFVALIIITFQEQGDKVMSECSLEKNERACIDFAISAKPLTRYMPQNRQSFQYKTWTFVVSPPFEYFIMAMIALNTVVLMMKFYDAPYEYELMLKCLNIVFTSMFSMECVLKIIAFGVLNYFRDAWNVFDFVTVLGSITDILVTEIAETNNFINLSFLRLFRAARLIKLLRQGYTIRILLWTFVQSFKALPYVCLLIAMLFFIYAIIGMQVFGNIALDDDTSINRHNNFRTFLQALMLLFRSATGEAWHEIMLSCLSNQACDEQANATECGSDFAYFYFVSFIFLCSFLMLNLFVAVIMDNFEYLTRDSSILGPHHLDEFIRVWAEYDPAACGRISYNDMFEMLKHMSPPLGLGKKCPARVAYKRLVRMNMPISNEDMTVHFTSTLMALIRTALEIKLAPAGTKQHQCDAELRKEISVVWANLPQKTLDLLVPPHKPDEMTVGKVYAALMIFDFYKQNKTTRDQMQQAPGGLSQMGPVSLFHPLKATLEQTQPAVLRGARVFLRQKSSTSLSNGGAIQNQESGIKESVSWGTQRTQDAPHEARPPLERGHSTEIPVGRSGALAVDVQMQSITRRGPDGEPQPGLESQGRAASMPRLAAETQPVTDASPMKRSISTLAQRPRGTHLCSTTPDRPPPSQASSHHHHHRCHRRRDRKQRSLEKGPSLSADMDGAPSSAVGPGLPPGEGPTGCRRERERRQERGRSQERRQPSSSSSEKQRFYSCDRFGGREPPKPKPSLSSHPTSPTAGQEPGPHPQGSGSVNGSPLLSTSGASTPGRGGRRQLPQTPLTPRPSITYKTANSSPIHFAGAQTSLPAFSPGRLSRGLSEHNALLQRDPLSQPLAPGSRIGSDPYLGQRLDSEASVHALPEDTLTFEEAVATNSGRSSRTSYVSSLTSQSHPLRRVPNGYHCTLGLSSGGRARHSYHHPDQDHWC
Structure (SMILES),inhibition,inhibition [1] [%]
COc1ccc(NC(=O)c2cc3c(CO)cnc(C)c3oc2=Nc2cccc(C)c2)c(OC)c1,10.6% (inactive),
Cc1ccc(N2C(=O)c3ccc(C(=O)O)cc3C2=O)cc1C,-1.3% (inactive),
CCCc1cc(=O)[nH]c(SCC(=O)N2CCC(C)CC2)n1,12% (inactive),
COc1cc2c(cc1NC(=O)C(C)N1CCN(S(=O)(=O)c3ccc(C)c(C)c3)CC1)oc1ccccc12 (stereo unspecified),12.7% (inactive),
O=C(NN1C(=O)C2C3C=CC(C3)C2C1=O)c1ccncc1 (stereo unspecified),5.7% (inactive),
CCCCCCCNC(=O)CC(NS(=O)(=O)c1ccc(NC(C)=O)cc1)C(C)C (stereo unspecified),1.5% (inactive),
CCCCCCC(=O)N(O)C1CC(=O)N(c2ccccc2)C1=O (stereo unspecified),65.6% (active),
COc1ccc(CNC(=O)Cn2nc([N+](=O)[O-])c(Br)c2C)cc1,2.9% (inactive),
COc1ccc(N2C(=O)c3cc4ccccc4cc3C2=O)cc1,4.4% (inactive),
COC(c1ccccc1)c1nnc(CCC(=O)NCc2ccc3ncccc3c2)o1 (stereo unspecified),50% (active),
O=C(Nc1cccc(S(=O)(=O)N2CCOCC2)c1)c1c2c(nc3ccccc13)CCC2,56% (active),
CCn1c(SCC(=O)NC2CCCCC2)nnc1C(C)NC(=O)c1ccccc1F (stereo unspecified),8.6% (inactive),
O=C(O)c1ccc(-n2c(=O)c3ccccc3c3ccccc3c2=O)cc1,-2.9% (inactive),
C=CCN=C(NC#N)SCC(=O)NCc1ccccc1,2.2% (inactive),
Cc1ccc(C(=O)O)cc1-c1ccc(/C=C2\SC(=O)N(CC(=O)Nc3ccccc3)C2=O)o1,24% (inactive),
Cc1ccc(N=Cc2nc(-c3ccc(C)cc3)oc2O)cc1,17.5% (inactive),
COc1cc(C2Nc3cccc4cccc(c34)N2)ccc1OC(C)=O,74.4% (inactive),-13.1
CCC(C)(C)n1nnnc1C(c1cc2ccc(OC)cc2[nH]c1=O)N1CCc2ccccc2C1 (stereo unspecified),56.9% (active),
N#Cc1c(-c2cccc(Br)c2)cc(-c2ccco2)[nH]c1=O,53.9% (active),
Cc1ccc(C(=O)NCCc2nnc3ccc(NCc4ccc5c(c4)OCO5)nn23)cc1,-1.4% (inactive),

Structure (SMILES),inhibition,inhibition [1] [%]
Cc1c(C(=O)/C=C/c2cccs2)oc2ccc(F)cc12,-6.1% (inactive),
O=C(c1csc2c1CCCC2)N1CCN(c2ccccc2)CC1,-0.9% (inactive),
Cc1ccc2cc(CN(C(=O)c3cccs3)c3ccccc3)c(=O)[nH]c2c1,4.6% (inactive),
CC1CCN(C(=O)C2CCCN(S(=O)(=O)c3cccc4nsnc34)C2)CC1 (stereo unspecified),5.2% (inactive),
CC1=CCC2C(=O)N(c3ccc(C)cc3)C(=O)C2C1 (stereo unspecified),6.6% (inactive),
COc1ccccc1CNc1cc(CSc2ccc(Cl)cc2)nc(C)n1,-1.5% (inactive),
Oc1ccc(N=C/C=C/c2cccc(Br)c2)cc1-c1nc2ccccc2s1,66.6% (inactive),5
Cc1ccc(N=C2CSC(=O)N2)cc1,-2.7% (inactive),
Cn1c(=O)c(C(=O)COC(=O)c2cc(-c3ccco3)nc3ccccc23)c(N)n(Cc2ccccc2)c1=O,55.8% (active),
COc1ccc(OC)c(C2CC(=O)N3CN(c4cccc(Cl)c4)CSC3=C2C#N)c1 (stereo unspecified),37.5% (inactive),
CCOc1ccc(N(CC(=O)NCc2ccco2)S(C)(=O)=O)cc1,13.2% (inactive),
O=C(COc1ccccc1[N+](=O)[O-])N/N=C/C=C/c1ccco1,4.5% (inactive),
COc1ccc(NC(=O)C2=C(C)NC(=O)NC2c2ccccc2[N+](=O)[O-])cc1 (stereo unspecified),-2.6% (inactive),
O=C(Nc1ccc(Cc2ccc(NC(=O)N3CCOCC3)cc2)cc1)N1CCOCC1,3.3% (inactive),
COc1cccc(-c2nn(-c3ccccc3)cc2C(=O)O)c1,1.6% (inactive),
CC1=CC(C)(C)N(C)C(=O)N1c1ccc(Cl)cc1,-2.6% (inactive),
NNC(=O)c1cc(O)c(O)c(O)c1,63.1% (active),
O=C1NC(=O)/C(=C/c2ccc(N3CCOCC3)o2)N1,52.2% (inactive),3.9
CC(=O)Nc1cc2c3c(c1)CCN3C(=O)CC2,0.4% (inactive),
COC(=O)C1=C(N)Oc2c(oc(CO)cc2=O)C1c1ccccc1F (stereo unspecified),0.2% (inactive),

Structure (SMILES),inhibition,inhibition [1] [%]
CCCNC(=O)CSc1nccn1Cc1ccco1,-17.8% (inactive),
Nc1nnnn1/N=C/c1ccccc1OCc1ccc(Cl)cc1,0.5% (inactive),
Cc1cc(C(=O)OCC(=O)Nc2cc(S(=O)(=O)N(C)C)ccc2C)c2ccccc2n1,-2.8% (inactive),
O=C(CC1C(=O)NCCN1Cc1cccc(F)c1)NCCCOc1cccnc1 (stereo unspecified),0.9% (inactive),
CCOC(=O)C1CCN(C(=O)CN(c2ccc3c(c2)OCCO3)S(C)(=O)=O)CC1,-9.6% (inactive),
Cc1cccc(C)c1N1C(=O)CC(N(O)c2ccccc2)C1=O (stereo unspecified),4.8% (inactive),
Cc1nnc(NC(=O)Nc2cccc(Cl)c2)s1,-1.9% (inactive),
CCOc1ccc(NC(=O)NC(=O)N(C)S(=O)(=O)c2ccc(C)cc2)cc1,8.1% (inactive),
Cc1cc(C)c(NC(=O)CSc2nc3ccc(N4C(=O)c5ccccc5C4=O)cc3s2)c(C)c1,55.2% (active),
O=C(/C(=N/N=C/c1ccc(O)c(O)c1O)c1ccccc1)c1ccccc1,66.2% (active),
O=C(O)c1cc(NCc2cccs2)ccc1N1CCOCC1,9.9% (inactive),
CC(NC(=O)C1CCCN(C(=O)N(C)C)C1)c1ccccc1 (stereo unspecified),0.8% (inactive),
C#CCOCCOCCOCCNc1nc(N2CCN(C(=O)[C@H](Cc3cc4ccccc4[nH]3)n3cc([C@@H](N)Cc4ccc(O)cc4)nn3)CC2)nc(N2CCN(C(=O)[C@H](Cc3cc4ccccc4[nH]3)n3cc([C@@H](N)CC(C)C)nn3)CC2)n1,51.5% (active),
OCC1(CCCc2ccccc2)CCN(Cc2ccc(F)cc2)CC1,-2.6% (inactive),
O=C(c1ccccc1)c1ccc2nc(-c3ccco3)c(-c3ccco3)nc2c1,76.5% (active),
O=C(CSc1nnc(-c2ccccc2)o1)NC1CCS(=O)(=O)C1 (stereo unspecified),-2.1% (inactive),
N/C(Cc1ccc(Cl)c(Cl)c1)=N\OC(=O)c1ccc(Br)o1,5.1% (inactive),
CC1CN(S(=O)(=O)c2ccccc2)C(C)CN1S(=O)(=O)c1ccccc1 (stereo unspecified),2.3% (inactive),
